Source: the supplement of paper PMC13380429

Tested on: Vero E6 infected with SARS-CoV-2
Assay: inhibition of SARS-CoV-2 cytopathic effect; higher = more antiviral protection, active = above 15
Conditions: 48 h

SMILES	inhibition of SARS-CoV-2 cytopathic effect (1 nM)	inhibition of SARS-CoV-2 cytopathic effect (8.33 nM)	inhibition of SARS-CoV-2 cytopathic effect (100 nM)	inhibition of SARS-CoV-2 cytopathic effect (833.33 nM)	inhibition of SARS-CoV-2 cytopathic effect (10000 nM)
CCCC(=O)O[C@]1(C(=O)COC(C)=O)CC[C@H]2[C@@H]3C[C@H](F)C4=CC(=O)C=C[C@]4(C)[C@@]3(F)[C@@H](O)C[C@@]21C [difluprednate]	1.05% (inactive)	1.55% (inactive)	1.52% (inactive)	1.03% (inactive)	6.96% (inactive)
O=C(O)c1ccccc1C(=O)Nc1ccc(-c2ccccc2)cc1 [kartogenin]	3.34% (inactive)	2.53% (inactive)	0.87% (inactive)	1.12% (inactive)	1.02% (inactive)
C[C@H](CS)C(=O)N1CCC[C@H]1C(=O)O [captopril]	-1.79% (inactive)	0.97% (inactive)	-2.39% (inactive)	-1.5% (inactive)	-0.97% (inactive)
COc1ccc(S(=O)(=O)N2c3ccc(Cl)cc3[C@](O)(c3ccccc3Cl)[C@@H]2C(=O)N2CCC[C@H]2C(N)=O)cc1OC [relcovaptan]	-0.27% (inactive)	-0.84% (inactive)	0.53% (inactive)	1.63% (inactive)	2.72% (inactive)
CCCC(=O)Nc1cccc(NC(=O)c2ccccc2Br)c1	1.03% (inactive)	1.45% (inactive)	0.94% (inactive)	-1.59% (inactive)	-0.66% (inactive)
CCC[C@H](Nc1nc(-c2ccc(NC(=O)NCC)c(OC)c2)ncc1C)c1cccnc1	0.07% (inactive)	-1.4% (inactive)	-1.33% (inactive)	-0.69% (inactive)	-2.7% (inactive)
C[C@H]1COc2c(C3(N)CC3)c(F)cc3c(=O)c(C(=O)O)cn1c23 [pazufloxacin]	-5.2% (inactive)	-1.82% (inactive)	2.15% (inactive)	0.57% (inactive)	-3.15% (inactive)
CC1(C)CCC(C)(C)c2cc(C(=O)Nc3ccc(C(=O)O)cc3)ccc21	0.12% (inactive)	2.74% (inactive)	1.53% (inactive)	1.49% (inactive)	3.21% (inactive)
Nc1ccc(S(=O)(=O)Nc2ccnn2-c2ccccc2)cc1 [sulfaphenazole]	2% (inactive)	2.26% (inactive)	1.62% (inactive)	2.18% (inactive)	-0.83% (inactive)
O=C1c2cccc(O)c2C(=O)c2c(O)cc(CO)cc21 [aloe-emodin]	-3.13% (inactive)	-0.39% (inactive)	-0.52% (inactive)	-3% (inactive)	-2.43% (inactive)
Cc1onc(-c2ccccc2)c1C(=O)N[C@@H]1C(=O)N2[C@@H]1SC(C)(C)[C@@H]2C(=O)O [oxacillin]	0.69% (inactive)	1.54% (inactive)	2.17% (inactive)	3.32% (inactive)	1.32% (inactive)
Cc1cc2nc3c(=O)[nH]c(=O)nc-3n(C)c2cc1C=O	0.98% (inactive)	-1.25% (inactive)	-1.28% (inactive)	2.07% (inactive)	1.18% (inactive)
CC(C)(CC(=O)N1CCCC1)NCC(=O)N1C[C@@H](F)C[C@H]1C#N	1.83% (inactive)	0.33% (inactive)	-0.99% (inactive)	-1.3% (inactive)	-0.94% (inactive)
[NH-]c1c[n+](N2CCOCC2)no1 [linsidomine]	0.45% (inactive)	3.55% (inactive)	0.57% (inactive)	-0.32% (inactive)	1.99% (inactive)
CCN(CC)CCO[C@H]1CC[C@@]2(C)C(=CC[C@@H]3[C@@H]2CC[C@]2(C)C(=O)CC[C@@H]32)C1	1.95% (inactive)	2.95% (inactive)	1.19% (inactive)	3.83% (inactive)	19.6% (active)
CC1=C(CC(=O)O)c2cc(F)ccc2/C1=C\c1ccc([S+](C)[O-])cc1 (stereo not given) [sulindac]	-0.99% (inactive)	-2.82% (inactive)	-1.46% (inactive)	-0.62% (inactive)	-2.36% (inactive)

SMILES	inhibition of SARS-CoV-2 cytopathic effect (1 nM)	inhibition of SARS-CoV-2 cytopathic effect (8.33 nM)	inhibition of SARS-CoV-2 cytopathic effect (100 nM)	inhibition of SARS-CoV-2 cytopathic effect (833.33 nM)	inhibition of SARS-CoV-2 cytopathic effect (10000 nM)
O=C(O)CNC(=O)c1nc(Cl)c2ccccc2c1O	0.76% (inactive)	0.65% (inactive)	4.78% (inactive)	2.19% (inactive)	-0.7% (inactive)
CNCc1ccc(-c2[nH]c3cc(F)cc4c3c2CCNC4=O)cc1 [rucaparib]	1.82% (inactive)	5.76% (inactive)	7.61% (inactive)	5.18% (inactive)	0.16% (inactive)
CCCNCCc1ccc(NS(=O)(=O)c2ccc(OC(F)(F)F)cc2)cc1	2.87% (inactive)	3.37% (inactive)	-0.23% (inactive)	1.93% (inactive)	-4.37% (inactive)
CC1=C(CCC(=O)O)c2cc3[nH]c(cc4nc(cc5[nH]c(cc1n2)c(C)c5C(C)O)C(C)=C4C(C)O)c(C)c3CCC(=O)O (stereo not given) [hematoporphyrin]	0.75% (inactive)	5% (inactive)	1.48% (inactive)	-0.76% (inactive)	-6.32% (inactive)
COc1ccc2[nH]c([S+]([O-])Cc3ncc(C)c(OC)c3C)nc2c1 (stereo not given) [omeprazole-magnesium]	3.38% (inactive)	2.29% (inactive)	3.04% (inactive)	6.47% (inactive)	6.97% (inactive)
CNC(=O)[C@@H](c1ccccc1)N1CCc2cc(OC)c(OC)cc2[C@@H]1CCc1ccc(C(F)(F)F)cc1 [almorexant]	2.74% (inactive)	2.39% (inactive)	2.44% (inactive)	1.95% (inactive)	1.06% (inactive)
COc1cc(N)c(Cl)cc1C(=O)NC1CCN(Cc2ccccc2)CC1 [clebopride]	-1.61% (inactive)	-0.47% (inactive)	-0.47% (inactive)	6.56% (inactive)	0.26% (inactive)
O=C(O)CCCc1ccc(N(CCCl)CCCl)cc1 [chlorambucil]	-0.23% (inactive)	0.88% (inactive)	-0.7% (inactive)	-1.67% (inactive)	-0.16% (inactive)
CN(C)c1ccc(-c2nc3c(N4CCN(CC(=O)Nc5nccs5)CC4)c(Cl)cnc3[nH]2)cc1	0.9% (inactive)	-0.82% (inactive)	-1.07% (inactive)	0.5% (inactive)	13.9% (inactive)
O=c1c2ccccc2oc2ccccc12 [xanthone]	1.22% (inactive)	1.53% (inactive)	1.84% (inactive)	-0.86% (inactive)	-3.12% (inactive)
COc1cccc(C2(O)CCCCC2CN(C)C)c1 (stereo not given)	3.29% (inactive)	6.35% (inactive)	2.41% (inactive)	-2.01% (inactive)	-5.31% (inactive)
Cc1ccc([N+](=O)[O-])cc1S(=O)(=O)N(C)C	-1.97% (inactive)	-4.63% (inactive)	-0.38% (inactive)	-0.5% (inactive)	-0.2% (inactive)
CC(C)OC(=O)N1CCC(Oc2ncnc3c2cnn3-c2ccc(S(C)(=O)=O)cc2F)CC1	-4.65% (inactive)	-1.23% (inactive)	2.78% (inactive)	-0.97% (inactive)	-1.25% (inactive)
CCCCc1nc(Cl)c(CO)n1Cc1ccc(-c2ccccc2-c2nnn[nH]2)cc1 [losartan]	0.46% (inactive)	1.87% (inactive)	-0.81% (inactive)	-2.88% (inactive)	-1.4% (inactive)
COc1cc(Nc2ncc(F)c(Nc3ccc4c(n3)NC(=O)C(C)(C)O4)n2)cc(OC)c1OC	-3.02% (inactive)	-0.43% (inactive)	-2.04% (inactive)	-4.61% (inactive)	-4.19% (inactive)
COc1cc(OC)c(NC(=O)Nc2cc(C)on2)cc1Cl	2.33% (inactive)	0.81% (inactive)	1.57% (inactive)	4.04% (inactive)	2.62% (inactive)
